MEX-5 binding: C. elegans MEX-5 TCR-2 RNA binding activity; Q9XUB2; MEX-5/FITC-TCR2 RNA binding, fluorescence polarization; hits give low values; activity score (negative = inhibition of binding), % at 10 µM; hit rate 0.38% among 300,000;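 active means inhibition past about -25% in most replicates, and total fluorescence under double the plate's negative control median, limit read from the data; inconclusive means replicates evenly split on the limit, or fluorescence at least double controls; inactive means too little inhibition in most replicates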;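 further: 0% = DMSO and -100% = 5 µM competing unlabeled TCR2 RNA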
EBV gp42 block: inhibitors of Epstein-Barr virus glycoprotein 42 | Q1HVG2 | Fluorescence polarization binding assay, mP read-out | inhibition, % (tested at 21.74 µM) | hit rate 0.42% among 220,000 | AID 1085; in the data active means inhibition above about 50%
Target sequence (Q1HVG2 whole entry, looked up): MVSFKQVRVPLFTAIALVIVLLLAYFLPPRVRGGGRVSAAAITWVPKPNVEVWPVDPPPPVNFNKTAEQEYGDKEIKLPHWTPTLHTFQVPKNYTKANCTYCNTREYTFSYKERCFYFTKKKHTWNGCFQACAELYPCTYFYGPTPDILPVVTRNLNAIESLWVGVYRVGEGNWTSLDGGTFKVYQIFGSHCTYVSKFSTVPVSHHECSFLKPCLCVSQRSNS
ZTA counter: blocks Epstein-Barr virus ZTA, an EBNA-1 counter-screen | P03206 | ZTA-DNA binding, fluorescence polarization | inhibition, % at 11 µM | hit rate 0.15% among 320,000; in the data active means inhibition above about 33%
Target sequence (P03206 whole entry, looked up): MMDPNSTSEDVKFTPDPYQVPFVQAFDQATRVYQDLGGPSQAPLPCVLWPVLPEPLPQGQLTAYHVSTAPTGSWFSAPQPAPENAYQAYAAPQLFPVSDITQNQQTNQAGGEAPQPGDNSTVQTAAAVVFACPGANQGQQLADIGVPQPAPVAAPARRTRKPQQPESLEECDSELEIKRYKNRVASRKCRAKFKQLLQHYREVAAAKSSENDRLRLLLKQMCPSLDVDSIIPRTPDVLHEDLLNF
EBNA-1 inhibitor: blocks EBNA-1 binding to DNA; EBNA-1 DNA binding, fluorescence polarization; inhibition, % at 14.8 µM; hit rate 0.34% among 300,000; in the data active means inhibition above about 28%
Numbers without * were called inactive; u = inconclusive; x = no result shown. Sampled rows, rich in hits. Any-hit rate of the full collection: about 1%.

SMILES	MEX-5 binding	EBV gp42 block	ZTA counter	EBNA-1 inhibitor
O=C(c1coc(=O)c(Br)c1)N1CCC(C(O)(c2ccccc2)c2ccccc2)CC1	0.3	-2.7	0.6	6.7
COc1cc([C@@H]2c3cc4c(cc3[C@H](O)[C@H]3COC(=O)[C@H]23)OCO4)cc(OC)c1OC	-3.9	-3.8	-12.1	5.0
CCC(=O)Oc1ccc2c(c1)O/C(=C\c1ccco1)C2=O	-19.3	31.9	3.2	3.4
Cc1nc2ccccc2c(=O)n1/N=C/c1ccc(O)c(O)c1O	-51.7*	x	7.0	3.2
CCNc1ccc(C(=O)OCC(=O)NC(C)c2ccccc2)cc1[N+](=O)[O-] (stereo not given)	-1.9	-13.0	4.8	-9.4
Cc1cc(C=C2C(=O)c3ccccc3C2=O)c(C)n1C	-2.8	38.6	-2.0	-3.4
CCSc1cc(N2CCCC2)nc(-c2ccccc2Cl)n1	-0.9	59.6*	-2.0	-0.7
Cc1ccccc1C1=N/C(=C/c2cccs2)C(=O)O1	-27.5*	7.0	-3.3	7.8
O=C(CSc1ccsc1[N+](=O)[O-])Nc1cccc(F)c1	-3.2	61.7*	x	x
O=C1c2ccccc2-c2onc3c(N4CCN(CCO)CC4)cc(N4CCN(C(=O)c5ccco5)CC4)c1c23	21.7	x	27.8	9.0
N#C/C(=N/Nc1ccc(OC(F)(F)F)cc1)C(N)=S	-1.7	-11.9	-14.1	8.7
CCOC(=O)N1CCN(C(=O)c2ccccc2Oc2ccccc2)CC1	2.3	130.3*	-8.7	-13.1
C=CCn1c(=O)/c(=C/c2cc(OC)c(OC)c(OC)c2)s/c1=C(/C#N)c1nc2ccccc2n1C	u	95.9*	-6.0	9.5
CCN(CC)c1ccc(S(=O)(=O)N2CCOCC2)cc1NC(=O)COC(=O)/C=C/c1ccc(C)o1	1.1	x	7.0	-5.1
Cc1noc(C)c1CSCC(=O)N(C)CC(=O)Nc1ccccc1Br	-2.8	x	-4.4	-11.6
O=c1[nH]c2ccc(N=Cc3c(O)ccc4cc(Br)ccc34)cc2[nH]1	-0.9	81.8*	x	x
CCCCOc1ccc(-c2cc(C(F)(F)F)c(C#N)c(SCC(=O)O)n2)cc1	u	60.0*	-23.6	-1.7
Oc1ccc(N=Nc2n[nH]c(-c3ccccc3)n2)cc1	-37.4*	-7.1	2.0	-7.9
C#CCOCCOCCOCCNc1nc(N2CCN(C(=O)[C@H]([C@@H](C)CC)n3cc([C@@H](N)CO)nn3)CC2)nc(N2CCN(C(=O)[C@H]([C@@H](C)CC)n3cc([C@@H](N)CC(C)C)nn3)CC2)n1	-38.4*	29.0	-5.7	4.1
N#CC(=C1N=c2ccccc2=N1)c1c(O)[nH]c2ccccc12	x	-5.9	x	x
O=C(NCCSc1ncc(-c2ccc(F)cc2)[nH]1)c1ccc2c(c1)OCO2	1.5	x	8.2	11.2
CC(C)c1onc(C(=O)N(C)Cc2ccccc2)c1[N+](=O)[O-]	1.5	-2.1	39.0*	8.7
Oc1ccc(N=Nc2n[nH]c(-c3ccc(Br)cc3)n2)cc1	-3.9	2.9	0.2	1.8
CS(=O)(=O)N1N=C(c2ccccc2)CC1c1ccc2c(c1)OCO2 (stereo not given)	4.4	90.9*	3.7	0.8
Cc1nc2ccccc2c2oc(C(=O)Nc3ccc(C(C)C)cc3)cc12	0.9	-12.1	24.7	20.4
SMILES	MEX-5 binding	EBV gp42 block	ZTA counter	EBNA-1 inhibitor
CC(C)c1cc(C(=O)N2CCCC(N3CCN(c4ccc(F)cc4)CC3)C2)no1 (stereo not given)	-2.0	x	4.5	7.1
Fc1cccc(F)c1/C=N/N1CCOCC1	-0.3	-7.6	12.0	1.5
CCN(CC)c1ccc(C=N/C(C#N)=C(\N)C#N)cc1	-109.4*	32.3	-18.9	4.7
COc1ccc(N/C=C\C(=O)c2ccc(Br)cc2)cc1OC	1.9	-132.6	9.3	10.6
COc1ccc(OC)c(/C=C/C(=O)OCC(=O)Nc2cccc(Oc3ccccc3)c2)c1	-1.4	-26.9	9.7	14.3
N#C/C(=C\c1sc(N2CCOCC2)nc1-c1ccccc1)C(=O)Nc1cccc2ccccc12	x	136.9*	x	x
NS(=O)(=O)c1ccc(NC(=O)c2ccc(-c3ccccc3)cc2)cc1	x	62.1*	x	x
CCCCc1nc2cc(C(=O)N3CCCC(OCCC)C3)ccc2o1 (stereo not given)	-1.1	x	-18.6	1.4
COc1ccc(S(=O)(=O)N2CCN(C(=O)c3ccc(C)o3)CC2)cc1	-1.7	x	12.7	-9.1
COc1cc(C(=O)NC(c2ccccc2)c2ccccc2)cc(OC)c1C	-46.8*	x	-13.4	-9.7
Cc1cccc2c3nc4ccccc4nc3n(CCCN3C(=O)c4ccccc4C3=O)c12	-3.5	83.0*	x	x
COc1cc([C@@H]2c3cc4c(cc3[C@@H](O)[C@@H](CO)[C@@H]2CO)OCO4)cc(OC)c1O[Si](C)(C)C(C)(C)C	1.0	-12.8	33.6*	-5.2
NC(=S)N=Nc1ccc(NN=C(N)N)cc1	-53.3*	x	-2.0	-0.5
Cc1ccc(NC(=O)CCNC(=O)c2ccco2)cc1	-1.1	-13.7	-17.3	11.8
O=C(N/N=C/c1cccc(F)c1)c1cc(-c2ccco2)nc2ccccc12	-1.3	65.7*	-3.5	10.0
Cc1ccc(C)c(NC(=O)CN(C)C(=O)c2cc3c(s2)CCCCC3)c1	-3.2	x	-6.5	-1.7
O=C1C2=C(SCCS2)C(=O)N1c1ccccc1	-45.4*	4.1	-7.5	-4.8
O=C1c2ccccc2C(=O)N1Cc1nc2ccccc2c(=O)n1CCCn1ccnc1	1.6	-6.9	x	x
C#CCOCCOCCOCCNc1nc(N2CCN(C(=O)CCCCCCCCCCNC(=O)[C@H]([C@@H](C)CC)n3cc(CCCCN=C(N)N)nn3)CC2)nc(N2CCN(C(=O)CCCCCCCCCCNC(=O)[C@H](CCCN=C(N)N)n3cc(C[C@@H](C)CC)nn3)CC2)n1	x	x	136.8*	1.6
O=C1SC(SCc2ccccc2)=N/C1=C\c1ccc(C(=O)O)cc1	-58.2*	-15.6	11.4	13.5
CCOC(=O)C1CCN(C(=O)CCC(=O)NNc2nc3ccccc3c3nc(C)nn23)CC1	-48.0*	x	0.7	-0.8
CCC(=O)Nc1cc(C)c(NC(=O)CCc2ccccc2)cn1	-25.9*	24.4	-6.0	-13.5
O=c1/c(=C/c2ccccn2)sc2nc3ccccc3n12	-10.0	32.9	12.2	-4.5
Cc1ccc(C(=O)Nn2c(O)c(C=C3N=c4ccccc4=N3)sc2=S)cc1	-1.7	61.2*	5.7	4.3
Fc1ccccc1COc1ccccc1/C=N/Nc1nc(N2CCCC2)nc(N2CCCC2)n1	-0.9	5.5	-6.2	8.6
SMILES	MEX-5 binding	EBV gp42 block	ZTA counter	EBNA-1 inhibitor
COc1ccc2nc(N3CCCCC3)c(C#N)cc2c1	-20.8	57.9*	4.6	-12.4
Cc1n[nH]c(=S)c2nn(-c3cccc(Cl)c3)c(C)c12	-31.6*	-21.4	x	x
Cc1ccc(-c2cc(C(=O)N3CCCc4ccccc43)c3ccccc3n2)cc1	-0.1	-1.6	-1.2	-3.2
COC(=O)c1cc(C)nc2c1C(=O)C(=O)C=C2N1CCOCC1	-5.7	x	57.1*	-0.9
O=C(NNC(=O)c1csc(-c2cccnc2)n1)c1ccccc1	-26.4*	-11.2	-13.2	-0.7
Cc1ccc(C)c(NC(=S)N2CCC(NC(=O)c3ccco3)CC2)c1	1.5	x	-12.5	-4.1
Cc1cccc(-n2c(C)cc(C=C3C(=O)c4ccccc4C3=O)c2C)c1	-31.0*	31.7	-1.9	-23.6
O=C(NNC(=O)c1ccccc1O)c1ccco1	-29.2*	-6.8	-2.4	-11.5

Compound activity deposited in PubChem by several laboratories.
